PubChem BioAssay (Tox21)
Results filed as inconclusive are left out. Calls of active or inactive are those of the source. Unless noted, the call rests on the fitted dose curve; in most records, active means well fitted curve in the direction sought with a large enough effect in the repeat runs; inconclusive means weak or mixed curves; inactive means no such curve, though single readings can be large; an effect the other way counts as inactive or inconclusive.

What was measured:
[1] = qHTS assay for small molecule agonists of the p53 signaling pathway (AID 651631; calls by dose curve; further: nearly all actives have a fitted effect of over 15% in size)
Outline: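 Beta-lactamase reporter activity under p53 response elements was quantified in HCT-116 cells by FRET fluorescence, following 16 h incubation with test compounds at 37 °C and 2 h substrate development at room temperature.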

[2] = qHTS assay for small molecules that induce genotoxicity in human embryonic kidney cells expressing luciferase-tagged ATAD5 (AID 651632); further: nearly all actives have a fitted effect of over 15% in size
Outline: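 HEK293T cells carrying luciferase-tagged ATAD5 were given compound or DMSO vehicle and incubated 16 hr at 37C, 5% CO2. Luciferase activity was read after 30 min at room temperature with Amplite; a rise signals genotoxic stress.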

[3] = qHTS assay for small molecule agonists of the p53 signaling pathway - cell viability (AID 651633; calls by dose curve;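 further: p53RE-bla HCT reporter cells with a stable beta-lactamase p53 reporter; series mostly up to about 83 µM; nearly all actives have a fitted effect of over 30% in size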)
Outline: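 p53RE-bla cells were treated with compound for 16 hours at 37 C. Cytotoxicity was then measured as CellTiter-Glo luminescence after 30 min at room temperature.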

[4] = qHTS assay for small molecules that induce genotoxicity in human embryonic kidney cells expressing luciferase-tagged ATAD5 - cell viability (AID 651634; calls by dose curve; further: nearly all actives have a fitted effect of over 25% in size)
Outline: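 HEK293T cells carrying luciferase-tagged ATAD5, 2,000 cells/well, exposed to compound for 15.5 hr at 37C. Viability read as live-cell protease activity by CellTiter-Fluor fluorescence after 30 min at 37C.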

[5] = qHTS assay for small molecule disruptors of the mitochondrial membrane potential - cell viability (AID 720634; calls by dose curve;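 further: human HepG2 liver cancer cells; series mostly up to about 83 µM; nearly all actives have a fitted effect of over 20% in size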)
Outline: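 HepG2 cells, 2,000 per well, attached overnight, then treated 1 hr at 37 C, 5% CO2. Viability read as ATP by CellTiter-Glo luminescence after 30 min at room temperature. Read in the same wells as the m-MPI membrane-potential dye assay.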

[6] = qHTS assay for small molecule disruptors of the mitochondrial membrane potential (AID 720635); further: potency means the concentration at half of the fitted maximal effect
Outline: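 HepG2 cells exposed to compound 1 hr at 37C, then Mito-MPS dye 30 min. Ratio read of aggregate (540/590 nm) versus monomer (490/535 nm) fluorescence.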

[7] = qHTS assay to test for compound auto fluorescence at 590 nm (red) in HepG2 cells (AID 720674)
Outline: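 HepG2 cells, 2,000 per well in MEM with 10% FBS, attached overnight at 37 C, then got 23 nL compound or DMSO. After 1 hr at 37 C, 5% CO2, red fluorescence was read at 540/590 nm against Rose Bengal sodium as reference.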

[8] = qHTS assay to test for compound auto fluorescence at 535 nm (green) in HepG2 cells (AID 720675)
[9] = qHTS assay to test for compound auto fluorescence at 460 nm (blue) in HEK293 cells (AID 720678)
Outline: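 Cells were seeded and left to adhere for 4-5 hr at 37C. Compounds were then pin-transferred. After an overnight incubation at 37C under 5% CO2, intrinsic fluorescence at 405/460 nm was measured and referenced to triamterene.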

[10] = qHTS assay to test for compound auto fluorescence at 590 nm (red) in HEK293 cells (AID 720679)
Outline: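 Each well held 2,000 HEK293 cells in medium containing 10% dialyzed FBS. Following 4-5 hr attachment at 37C, 23 nL test compound or DMSO was added; plates sat overnight, and red fluorescence (540/590nm) was recorded.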

[11] = qHTS assay to test for compound auto fluorescence at 535 nm (green) in HEK293 cells (AID 720680)
[12] = qHTS assay to test for compound auto fluorescence at 460 nm (blue) in HEK293 cell free culture (AID 720681)
Outline: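 Compounds were added to cell-free DMEM with 10% FBS and fluorescence read directly. The blue channel used 405 nm excitation and 460 nm emission, with triamterene as the reference fluorophore.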

[13] = qHTS assay to test for compound auto fluorescence at 535 nm (green) in HEK293 cell free culture (AID 720682)
Outline: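 Each library compound, or DMSO control, is added by pintool to medium alone, comprising DMEM and 10% FBS. Emission at 535 nm following 485 nm excitation is quantified against fluorescein.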

[14] = qHTS assay to test for compound auto fluorescence at 590 nm (red) in HEK293 cell free culture (AID 720683)
Outline: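 Cell-free wells of DMEM with 10% FBS received compound, and intrinsic fluorescence was read at excitation/emission 540/590 nm. Values expressed as equivalence to Rose Bengal sodium.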

[15] = qHTS assay to test for compound auto fluorescence at 590 nm (red) in HepG2 cell free culture (AID 720684)
Outline: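 Compounds are added to culture medium (MEM, 10% FBS) lacking cells, then fluorescence is read at excitation 540 nm, emission 590 nm, with Rose Bengal sodium as the equivalency standard.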

[16] = qHTS assay to test for compound auto fluorescence at 460 nm (blue) in HepG2 cell free culture (AID 720685)
Outline: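 Compound (23 nL) or DMSO pinned into cell-free MEM with 10% FBS; blue fluorescence read at 405/460 nm excitation/emission, expressed as auto-fluorescence equivalency to triamterene.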

[17] = qHTS assay to test for compound auto fluorescence at 535 nm (green) in HepG2 cell free culture (AID 720686)
[18] = qHTS assay to test for compound auto fluorescence at 460 nm (blue) in HepG2 cells (AID 720687)
Outline: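 HepG2 cells in MEM with 10% FBS, attached overnight at 37 C, were exposed to compound or DMSO for 1 hr at 37 C, 5% CO2. Blue fluorescence was read at 405/460 nm, with triamterene as reference fluorophore.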

[19] = target: Glucocorticoid receptor (Homo sapiens) (UniProt P04150); assay: qHTS assay to identify small molecule agonists of the glucocorticoid receptor (GR) signaling pathway (AID 720691; active means well fitted activation curve with a large enough effect in the signal ratio in the repeat runs, not every such curve was filed as active; the % refers to the signal ratio)
Outline: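 GR-bla HeLa cells carrying a GRE-driven beta-lactamase reporter, exposed to compounds for 18 h at 37 C. Reporter activation read as fluorescence after 2 h with LiveBLAzer B/G FRET substrate at room temperature.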

[20] = target: Glucocorticoid receptor (Homo sapiens) (UniProt P04150); assay: qHTS assay to identify small molecule antagonists of the glucocorticoid receptor (GR) signaling pathway (AID 720692; active means well fitted inhibition curve with a large enough effect in the signal ratio in the repeat runs, not every such curve was filed as active; the % refers to the signal ratio)
Outline: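 GR-bla HeLa cells carrying a GRE-driven beta-lactamase reporter received compound after 4 h plating, then dexamethasone (5 nM final). After 18 h at 37C, the FRET substrate was loaded for 2 h at room temperature and fluorescence read.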

Measured: Potency

Sequence of Glucocorticoid receptor (Homo sapiens) (P04150 whole entry, looked up): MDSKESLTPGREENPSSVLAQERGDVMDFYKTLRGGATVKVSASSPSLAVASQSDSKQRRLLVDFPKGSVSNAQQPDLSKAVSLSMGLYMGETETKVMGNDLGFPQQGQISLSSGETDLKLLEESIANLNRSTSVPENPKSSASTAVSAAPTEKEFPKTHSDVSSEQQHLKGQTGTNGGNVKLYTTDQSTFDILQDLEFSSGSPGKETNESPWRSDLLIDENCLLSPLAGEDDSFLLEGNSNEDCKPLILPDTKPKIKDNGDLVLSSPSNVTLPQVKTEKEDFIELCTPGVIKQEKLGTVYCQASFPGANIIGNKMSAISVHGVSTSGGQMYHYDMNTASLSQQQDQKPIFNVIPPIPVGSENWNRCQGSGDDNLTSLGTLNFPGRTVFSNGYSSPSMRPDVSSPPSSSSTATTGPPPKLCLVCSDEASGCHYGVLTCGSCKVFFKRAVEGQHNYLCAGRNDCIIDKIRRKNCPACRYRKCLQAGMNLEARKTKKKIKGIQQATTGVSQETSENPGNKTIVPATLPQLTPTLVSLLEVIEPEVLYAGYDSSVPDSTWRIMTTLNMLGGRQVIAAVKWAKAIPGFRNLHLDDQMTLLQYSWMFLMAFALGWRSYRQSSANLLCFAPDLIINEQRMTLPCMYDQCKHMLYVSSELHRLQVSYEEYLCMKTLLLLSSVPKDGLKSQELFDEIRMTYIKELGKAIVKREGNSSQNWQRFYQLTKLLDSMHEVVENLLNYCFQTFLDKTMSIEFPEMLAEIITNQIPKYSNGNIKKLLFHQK

CCC(C)Cl (centres undefined)
inactive: all assays above

C=CCc1ccc(OC(=O)Cc2ccccc2)c(OC)c1
inactive: all assays above

NC(=O)CF
inactive: all assays above

Cc1nnc(-c2ccccc2)c(=O)n1N
inactive: all assays above

CCCN(CCC)c1c([N+](=O)[O-])cc(C(C)C)cc1[N+](=O)[O-]
active: [6] 12.2 µM
not listed: [19] | [20]
inactive: all other assays above

CN(C)N
inactive: all assays above

O=C([O-])c1ccccn1.O=C([O-])c1ccccn1.O=C([O-])c1ccccn1.[Cr+3]
not listed: [20]
inactive: all other assays above

Oc1cccc(Cl)c1
active: [6] 53.8 µM
not listed: [16]
inactive: all other assays above

O=C(O)c1cc(Cl)ccc1Cl
not listed: [16] | [20]
inactive: all other assays above

O=[N+]([O-])O[C@H]1CO[C@H]2[C@@H]1OC[C@H]2O[N+](=O)[O-]
not listed: [16] | [20]
inactive: all other assays above

CC(O)CN1CCN(CC(=O)[O-])CCN(CC(=O)[O-])CCN(CC(=O)[O-])CC1.[Gd+3] (centres undefined)
inactive: all assays above

C[C@H]1O[C@H](OC2[C@@H](O)[C@@H](O)C(O)[C@H](O)[C@H]2O)[C@@H](N)C[C@@H]1N=C(N)C(=O)O (some centres undefined)
not listed: [16]
inactive: all other assays above

c1ccc2c(c1)sc1ccccc12
not listed: [6]
inactive: all other assays above

COC1CC(=C(c2cccs2)c2cccs2)C[N+](C)(C)C1 (centres undefined)
inactive: all assays above

N#CC(C#N)=C(C#N)C#N
not listed: [6]
inactive: all other assays above
